Measured values as given in the supplement of paper PMC10849652.
About 7,900 targets were measured; listed, in parts, are those with a hit and a random draw of the rest. About 0.6% of all pairs of compound and target were hits.

Key:
Experiment in all cases: log2 fold change, soluble protein after heating vs DMSO (PISA); higher = thermal stabilisation; K562 cells, 10 uM, 30 min; active = over 0.2 and 3.5 SD of the protein, either way, in both replicates (recomputed)
[1] = compound: COC1=CC=C(C=C1)CN2C=CC3=C2C=C(C=C3)C(=O)NO
How it was run: (§1)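 Soluble protein was quantified by TMTpro 16plex LC-MS/MS after channel sums were equalised. It was obtained as the supernatant after 21,000xg for 90 min from pooled aliquots of K562 cells (2×10^6 cells/mL, 10 μM compound, 30 min) heated for 3 min across 48°C-58°C and extracted in PBS with 0.5% NP-40 at 4°C. Thermal stability values are relative to control samples and come from duplicates. They are given as log2 fold changes.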

filanesib = compound: CON(C)C(=O)N1N=C(c2cc(F)ccc2F)S[C@@]1(CCCN)c1ccccc1 [filanesib]
How it was run: as §1

zotarolimus = compound: CO[C@H]1C[C@@H]2CC[C@@H](C)[C@@](O)(O2)C(=O)C(=O)N2CCCC[C@H]2C(=O)O[C@H]([C@H](C)C[C@@H]2CC[C@H](n3cnnn3)[C@H](OC)C2)CC(=O)[C@H](C)/C=C(\C)[C@@H](O)[C@@H](OC)C(=O)[C@H](C)C[C@H](C)/C=C/C=C/C=C/1C [zotarolimus]
How it was run: as §1

idasanutlin = compound: COc1cc(C(=O)O)ccc1NC(=O)[C@@H]1N[C@@H](CC(C)(C)C)[C@](C#N)(c2ccc(Cl)cc2F)[C@H]1c1cccc(Cl)c1F [idasanutlin]
How it was run: as §1

alisertib = compound: COc1cc(Nc2ncc3c(n2)-c2ccc(Cl)cc2C(c2c(F)cccc2OC)=NC3)ccc1C(=O)O [alisertib]
How it was run: as §1

[2] = compound: COc1cc2nc(-c3cc(F)ccc3O)nc(N[C@@H]3CNC[C@H]3C(C)(C)O)c2cc1OC
How it was run: as §1

gefitinib = compound: COc1cc2ncnc(Nc3ccc(F)c(Cl)c3)c2cc1OCCCN1CCOCC1 [gefitinib]
How it was run: as §1

[3] = compound: COc1cccc2cc(-c3nc([C@H]4CC[C@H](C(=O)O)CC4)n4ncnc(N)c34)[nH]c12
How it was run: as §1

lapatinib = compound: CS(=O)(=O)CCNCc1ccc(-c2ccc3ncnc(Nc4ccc(OCc5cccc(F)c5)c(Cl)c4)c3c2)o1 [lapatinib]
How it was run: as §1

pictilisib = compound: CS(=O)(=O)N1CCN(Cc2cc3nc(-c4cccc5[nH]ncc45)nc(N4CCOCC4)c3s2)CC1 [pictilisib]
How it was run: as §1

[4] = compound: CS(=O)(=O)c1ccc(-c2cnc(N)c(C(=O)Nc3ccccc3)n2)cc1
How it was run: as §1

crizotinib = compound: C[C@@H](Oc1cc(-c2cnn(C3CCNCC3)c2)cnc1N)c1c(Cl)ccc(F)c1Cl [crizotinib]
How it was run: as §1

[5] = compound: C[C@@H]1COCCN1C2=NC(=NC(=C2)C3(CC3)S(=O)(=O)C)C4=C5C=CNC5=CC=C4
How it was run: as §1

[6] = compound: C[C@H](C1=CC=C(C=C1)C(=O)NC2=C3C=CNC3=NC=C2)N
How it was run: as §1

duvelisib = compound: C[C@H](Nc1ncnc2nc[nH]c12)c1cc2cccc(Cl)c2c(=O)n1-c1ccccc1 [duvelisib]
How it was run: as §1

gandotinib = compound: Cc1cc(Nc2cc(CN3CCOCC3)c3nc(C)c(Cc4ccc(Cl)cc4F)n3n2)n[nH]1 [gandotinib]
How it was run: as §1

tozasertib = compound: Cc1cc(Nc2cc(N3CCN(C)CC3)nc(Sc3ccc(NC(=O)C4CC4)cc3)n2)n[nH]1 [tozasertib]
How it was run: as §1

[7] = compound: Cc1cc(SCc2sc(-c3ccc(C(F)(F)F)cc3)nc2C)ccc1OCC(=O)O
How it was run: as §1

doramapimod = compound: Cc1ccc(-n2nc(C(C)(C)C)cc2NC(=O)Nc2ccc(OCCN3CCOCC3)c3ccccc23)cc1 [doramapimod]
How it was run: as §1

ispinesib = compound: Cc1ccc(C(=O)N(CCCN)[C@@H](c2nc3cc(Cl)ccc3c(=O)n2Cc2ccccc2)C(C)C)cc1 [ispinesib]
How it was run: as §1

Measured: log2 fold change

AAMP (UniProt Q13685)
Chain of UniProt Q13685 (Q13685 whole entry, looked up): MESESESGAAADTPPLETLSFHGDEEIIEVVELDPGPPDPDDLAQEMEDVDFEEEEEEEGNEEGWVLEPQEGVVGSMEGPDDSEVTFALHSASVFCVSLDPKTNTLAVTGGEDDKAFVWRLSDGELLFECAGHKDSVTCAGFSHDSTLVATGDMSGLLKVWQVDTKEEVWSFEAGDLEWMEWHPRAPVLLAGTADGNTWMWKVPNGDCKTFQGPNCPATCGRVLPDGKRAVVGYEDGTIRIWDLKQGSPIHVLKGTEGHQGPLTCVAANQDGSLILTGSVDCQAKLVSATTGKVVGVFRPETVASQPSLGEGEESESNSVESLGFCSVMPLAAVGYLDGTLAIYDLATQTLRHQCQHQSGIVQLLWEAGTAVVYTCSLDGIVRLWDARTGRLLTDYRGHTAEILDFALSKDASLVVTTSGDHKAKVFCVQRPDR
inactive: [1] -0.031 | filanesib 0.003 | zotarolimus 0.029 | idasanutlin -0.052 | alisertib -0.049 | [2] -0.027 | gefitinib 0.026 | [3] 0.033 | lapatinib 0.024 | pictilisib -0.002 | [4] 0.027 | crizotinib 0.115 | [5] -0.007 | [6] -0.006 | duvelisib 0.022 | gandotinib -0.047 | tozasertib 0.053 | [7] -0.03 | doramapimod -0.037 | ispinesib 0.038

BCCIP (UniProt Q9P287)
Chain of UniProt Q9P287 (Q9P287 whole entry, looked up): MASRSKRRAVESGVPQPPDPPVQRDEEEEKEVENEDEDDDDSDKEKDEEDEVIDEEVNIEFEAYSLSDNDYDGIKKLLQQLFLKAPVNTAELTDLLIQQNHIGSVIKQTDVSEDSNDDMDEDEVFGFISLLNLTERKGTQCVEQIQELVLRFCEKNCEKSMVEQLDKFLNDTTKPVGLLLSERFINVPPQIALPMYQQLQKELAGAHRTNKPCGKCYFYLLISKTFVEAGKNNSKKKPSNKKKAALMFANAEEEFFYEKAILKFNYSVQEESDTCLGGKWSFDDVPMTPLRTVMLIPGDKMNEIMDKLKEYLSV
inactive: [1] -0.022 | filanesib 0.06 | zotarolimus 0.031 | idasanutlin -0.048 | alisertib -0.086 | [2] 0.033 | gefitinib 0.036 | [3] -0.024 | lapatinib 0.01 | pictilisib -0.024 | [4] -0.015 | crizotinib -0.02 | [5] -0.044 | [6] 0.074 | duvelisib -0.03 | gandotinib -0.093 | tozasertib -0.005 | [7] 0.037 | doramapimod 0.01 | ispinesib 0.001

AIP (UniProt O00170)
Chain of UniProt O00170 (O00170 whole entry, looked up): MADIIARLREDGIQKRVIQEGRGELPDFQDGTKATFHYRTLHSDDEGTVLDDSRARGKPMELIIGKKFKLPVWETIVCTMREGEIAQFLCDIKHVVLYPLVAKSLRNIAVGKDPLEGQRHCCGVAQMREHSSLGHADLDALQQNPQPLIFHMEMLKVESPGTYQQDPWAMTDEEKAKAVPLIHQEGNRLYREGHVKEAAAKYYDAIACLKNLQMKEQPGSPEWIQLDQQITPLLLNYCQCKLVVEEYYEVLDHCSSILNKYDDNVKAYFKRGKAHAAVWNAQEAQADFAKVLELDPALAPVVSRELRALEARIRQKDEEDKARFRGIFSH
inactive: [1] 0.06 | filanesib -0.041 | zotarolimus 0.021 | idasanutlin -0.019 | alisertib -0.046 | [2] 0.054 | gefitinib -0.002 | [3] -0.019 | lapatinib -0.019 | pictilisib 0.015 | [4] 0.031 | crizotinib 0.039 | [5] 0.075 | [6] -0.055 | duvelisib 0.014 | gandotinib -0.058 | tozasertib 0.064 | [7] 0.038 | doramapimod -0.024 | ispinesib 0.011

BYSL (UniProt Q13895)
Chain of UniProt Q13895 (Q13895 whole entry, looked up): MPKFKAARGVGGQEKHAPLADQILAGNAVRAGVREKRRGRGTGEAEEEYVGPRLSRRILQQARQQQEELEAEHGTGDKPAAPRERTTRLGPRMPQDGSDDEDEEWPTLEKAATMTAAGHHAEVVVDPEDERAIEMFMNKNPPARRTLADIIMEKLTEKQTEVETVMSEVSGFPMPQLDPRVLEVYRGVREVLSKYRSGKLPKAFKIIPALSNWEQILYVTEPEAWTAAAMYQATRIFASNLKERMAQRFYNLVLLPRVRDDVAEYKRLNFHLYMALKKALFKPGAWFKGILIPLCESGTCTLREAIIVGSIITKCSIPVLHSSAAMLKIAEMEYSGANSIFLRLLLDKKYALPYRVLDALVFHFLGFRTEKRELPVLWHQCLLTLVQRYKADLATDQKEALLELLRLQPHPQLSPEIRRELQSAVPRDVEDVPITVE
inactive: [1] -0.033 | filanesib 0.078 | zotarolimus 0.065 | idasanutlin -0.057 | alisertib 0.022 | [2] 0.207 | gefitinib -0.03 | [3] -0.057 | lapatinib 0.032 | pictilisib -0.022 | [4] -0.003 | crizotinib -0.049 | [5] 0 | [6] 0.05 | duvelisib -0.041 | gandotinib -0.012 | tozasertib 0.1 | [7] 0.135 | doramapimod 0.037 | ispinesib -0.094

ASH2L (UniProt Q9UBL3)
inactive: [1] 0.019 | filanesib 0.044 | zotarolimus 0.096 | idasanutlin 0.021 | alisertib -0.034 | [2] 0.035 | gefitinib 0.004 | [3] -0.014 | lapatinib -0.011 | pictilisib 0.039 | [4] 0.008 | crizotinib 0.126 | [5] 0.046 | [6] 0.058 | duvelisib 0.028 | gandotinib 0.004 | tozasertib 0.068 | [7] 0.02 | doramapimod -0.068 | ispinesib 0.036

ACSL4 (UniProt O60488)
Chain of UniProt O60488 (O60488 whole entry, looked up): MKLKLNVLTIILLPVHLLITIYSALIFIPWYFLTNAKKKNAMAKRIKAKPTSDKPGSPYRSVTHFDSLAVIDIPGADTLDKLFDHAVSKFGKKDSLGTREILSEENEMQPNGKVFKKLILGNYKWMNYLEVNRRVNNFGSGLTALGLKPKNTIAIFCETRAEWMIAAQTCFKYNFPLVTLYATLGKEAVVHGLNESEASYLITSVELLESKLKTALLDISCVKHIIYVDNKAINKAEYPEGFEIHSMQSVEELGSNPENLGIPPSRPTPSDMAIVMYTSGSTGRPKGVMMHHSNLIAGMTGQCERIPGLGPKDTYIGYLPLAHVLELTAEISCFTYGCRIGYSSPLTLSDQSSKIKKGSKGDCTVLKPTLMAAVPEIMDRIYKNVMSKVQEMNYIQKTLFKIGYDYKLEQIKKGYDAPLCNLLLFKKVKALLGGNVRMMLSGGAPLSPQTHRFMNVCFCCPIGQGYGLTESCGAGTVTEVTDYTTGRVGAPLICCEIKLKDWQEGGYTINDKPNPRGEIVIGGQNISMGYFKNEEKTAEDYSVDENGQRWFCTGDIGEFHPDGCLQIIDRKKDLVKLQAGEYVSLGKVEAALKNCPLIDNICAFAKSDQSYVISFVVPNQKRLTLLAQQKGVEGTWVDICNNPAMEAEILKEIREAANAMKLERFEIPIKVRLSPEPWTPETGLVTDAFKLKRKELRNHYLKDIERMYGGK
active: crizotinib -0.338 | ispinesib -0.311
inactive: [1] 0.09 | filanesib -0.071 | zotarolimus -0.058 | idasanutlin -0.113 | alisertib -0.006 | [2] -0.105 | gefitinib 0.075 | [3] -0.053 | lapatinib 0.052 | pictilisib 0.052 | [4] 0.02 | [5] 0.07 | [6] 0.099 | duvelisib 0.045 | gandotinib -0.089 | tozasertib 0.032 | [7] 0.151 | doramapimod 0.01

ACAD9 (UniProt Q9H845)
Chain of UniProt Q9H845 (Q9H845 whole entry, looked up): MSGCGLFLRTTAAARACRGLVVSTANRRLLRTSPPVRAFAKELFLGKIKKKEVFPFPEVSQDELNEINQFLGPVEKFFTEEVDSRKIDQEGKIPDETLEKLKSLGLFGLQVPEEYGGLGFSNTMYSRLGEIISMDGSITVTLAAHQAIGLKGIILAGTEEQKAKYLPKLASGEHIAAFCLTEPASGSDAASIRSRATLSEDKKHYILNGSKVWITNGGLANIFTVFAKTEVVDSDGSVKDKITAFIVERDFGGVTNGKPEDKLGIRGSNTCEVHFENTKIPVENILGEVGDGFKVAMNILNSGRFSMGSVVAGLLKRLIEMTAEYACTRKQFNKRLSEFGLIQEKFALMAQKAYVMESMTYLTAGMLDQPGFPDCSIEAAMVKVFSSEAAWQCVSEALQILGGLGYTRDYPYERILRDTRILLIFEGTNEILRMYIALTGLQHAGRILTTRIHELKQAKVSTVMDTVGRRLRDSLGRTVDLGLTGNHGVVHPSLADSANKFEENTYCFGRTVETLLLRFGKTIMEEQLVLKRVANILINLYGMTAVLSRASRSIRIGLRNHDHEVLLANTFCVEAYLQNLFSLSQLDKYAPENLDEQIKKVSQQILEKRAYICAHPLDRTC
inactive: [1] -0.005 | filanesib -0.069 | zotarolimus -0.017 | idasanutlin 0.017 | alisertib -0.012 | [2] 0.03 | gefitinib 0.016 | [3] 0.083 | lapatinib -0.015 | pictilisib 0.082 | [4] 0.01 | crizotinib 0.035 | [5] 0.021 | [6] -0.061 | duvelisib 0.048 | gandotinib -0.03 | tozasertib -0.016 | [7] -0.052 | doramapimod -0.002 | ispinesib 0.059

ARL1 (UniProt P40616)
Chain of UniProt P40616 (P40616 whole entry, looked up): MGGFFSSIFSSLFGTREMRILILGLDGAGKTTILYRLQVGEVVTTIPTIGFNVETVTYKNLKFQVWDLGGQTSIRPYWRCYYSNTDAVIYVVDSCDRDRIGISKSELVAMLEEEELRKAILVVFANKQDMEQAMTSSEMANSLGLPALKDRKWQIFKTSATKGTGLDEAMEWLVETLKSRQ
active: idasanutlin -0.254
inactive: [1] -0.007 | filanesib -0.155 | zotarolimus 0.03 | alisertib -0.124 | [2] -0.042 | gefitinib 0.047 | [3] 0.042 | lapatinib 0.117 | pictilisib -0.135 | [4] 0.01 | crizotinib -0.073 | [5] 0.094 | [6] -0.092 | duvelisib -0.004 | gandotinib -0.111 | tozasertib 0.028 | [7] 0.031 | doramapimod 0.018 | ispinesib -0.064

ANAPC2 (UniProt Q9UJX6)
inactive: [1] 0.026 | filanesib -0.042 | zotarolimus 0.012 | idasanutlin -0.047 | alisertib -0.074 | [2] -0.038 | gefitinib -0.034 | [3] -0.004 | lapatinib 0.059 | pictilisib 0.015 | [4] -0.025 | crizotinib -0.084 | [5] 0.034 | [6] 0.035 | duvelisib 0.027 | gandotinib -0.044 | tozasertib 0.012 | [7] 0.028 | doramapimod 0.022 | ispinesib -0.02

BRK1 isoform 2 (UniProt Q8WUW1)
Chain of UniProt Q8WUW1 (Q8WUW1 whole entry, looked up): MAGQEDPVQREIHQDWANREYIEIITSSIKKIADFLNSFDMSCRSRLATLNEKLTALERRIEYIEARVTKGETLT
inactive: [1] 0.113 | filanesib 0.127 | zotarolimus -0.049 | idasanutlin 0.031 | alisertib -0.076 | [2] -0.07 | gefitinib 0.05 | [3] -0.041 | lapatinib -0.032 | pictilisib 0.018 | [4] -0.004 | crizotinib 0.029 | [5] 0.11 | [6] -0.276 | duvelisib 0.086 | gandotinib -0.024 | tozasertib -0.047 | [7] -0.035 | doramapimod -0.041 | ispinesib 0.18

ABCC5 (UniProt O15440)
inactive: [1] -0.026 | filanesib 0.001 | zotarolimus -0.02 | idasanutlin 0.017 | alisertib -0.026 | [2] 0.053 | gefitinib 0.089 | [3] -0.05 | lapatinib 0 | pictilisib -0.037 | [4] 0.045 | crizotinib -0.011 | [5] 0.031 | [6] 0.088 | duvelisib 0.037 | gandotinib -0.05 | tozasertib -0.023 | [7] -0.011 | doramapimod -0.023 | ispinesib -0.071

ATP6AP1 (UniProt Q15904)
inactive: [1] -0.099 | filanesib -0.064 | zotarolimus 0.025 | idasanutlin 0.009 | alisertib 0.166 | [2] -0.068 | gefitinib -0.009 | [3] -0.057 | lapatinib 0.019 | pictilisib -0.017 | [4] -0.006 | crizotinib -0.134 | [5] -0.161 | [6] 0.146 | duvelisib -0.056 | gandotinib -0.03 | tozasertib 0.028 | [7] 0.055 | doramapimod 0.045
active: ispinesib -0.317

ACSL3 (UniProt O95573)
Chain of UniProt O95573 (O95573 whole entry, looked up): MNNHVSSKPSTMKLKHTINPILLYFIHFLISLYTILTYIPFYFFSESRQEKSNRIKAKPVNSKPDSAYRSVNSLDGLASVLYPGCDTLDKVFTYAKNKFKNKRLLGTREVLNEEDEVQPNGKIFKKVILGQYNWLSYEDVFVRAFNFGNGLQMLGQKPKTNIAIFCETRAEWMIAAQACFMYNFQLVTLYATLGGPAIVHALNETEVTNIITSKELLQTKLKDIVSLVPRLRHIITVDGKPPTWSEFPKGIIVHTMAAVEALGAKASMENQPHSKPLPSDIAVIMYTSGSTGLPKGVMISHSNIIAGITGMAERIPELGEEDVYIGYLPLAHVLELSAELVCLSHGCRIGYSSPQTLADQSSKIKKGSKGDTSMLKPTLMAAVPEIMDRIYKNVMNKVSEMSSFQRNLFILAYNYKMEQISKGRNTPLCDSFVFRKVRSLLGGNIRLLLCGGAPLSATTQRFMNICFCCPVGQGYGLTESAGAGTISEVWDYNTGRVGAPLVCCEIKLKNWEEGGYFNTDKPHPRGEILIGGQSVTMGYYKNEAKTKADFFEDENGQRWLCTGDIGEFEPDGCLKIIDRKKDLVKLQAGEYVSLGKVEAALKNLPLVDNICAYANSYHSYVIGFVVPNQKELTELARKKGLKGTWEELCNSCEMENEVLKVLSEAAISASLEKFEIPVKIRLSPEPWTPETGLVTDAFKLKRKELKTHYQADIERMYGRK
inactive: [1] 0.126 | filanesib -0.045 | zotarolimus 0.019 | idasanutlin -0.127 | alisertib 0.026 | [2] 0.046 | gefitinib 0.021 | [3] 0.037 | lapatinib 0 | pictilisib 0.022 | [4] 0.009 | crizotinib -0.013 | [5] 0.011 | [6] -0.024 | duvelisib 0.043 | gandotinib -0.046 | tozasertib 0.001 | [7] 0.097 | doramapimod -0.033 | ispinesib -0.024

ARF4 (UniProt P18085)
Chain of UniProt P18085 (P18085 whole entry, looked up): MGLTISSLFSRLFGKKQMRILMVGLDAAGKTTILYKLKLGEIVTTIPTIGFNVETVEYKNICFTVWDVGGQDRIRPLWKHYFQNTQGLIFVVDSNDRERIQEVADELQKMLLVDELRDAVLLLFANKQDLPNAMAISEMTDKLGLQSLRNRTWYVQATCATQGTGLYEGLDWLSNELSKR
inactive: [1] 0.007 | filanesib -0.061 | zotarolimus 0.006 | idasanutlin -0.153 | alisertib -0.023 | [2] 0.17 | gefitinib -0.005 | [3] 0.019 | lapatinib 0.037 | pictilisib 0.035 | [4] 0.057 | crizotinib 0.081 | [5] 0.122 | [6] -0.018 | duvelisib 0.081 | gandotinib -0.074 | tozasertib -0.021 | [7] 0.017 | doramapimod -0.034
active: ispinesib 0.254

AMFR (UniProt Q9UKV5)
Chain of UniProt Q9UKV5 (Q9UKV5 whole entry, looked up): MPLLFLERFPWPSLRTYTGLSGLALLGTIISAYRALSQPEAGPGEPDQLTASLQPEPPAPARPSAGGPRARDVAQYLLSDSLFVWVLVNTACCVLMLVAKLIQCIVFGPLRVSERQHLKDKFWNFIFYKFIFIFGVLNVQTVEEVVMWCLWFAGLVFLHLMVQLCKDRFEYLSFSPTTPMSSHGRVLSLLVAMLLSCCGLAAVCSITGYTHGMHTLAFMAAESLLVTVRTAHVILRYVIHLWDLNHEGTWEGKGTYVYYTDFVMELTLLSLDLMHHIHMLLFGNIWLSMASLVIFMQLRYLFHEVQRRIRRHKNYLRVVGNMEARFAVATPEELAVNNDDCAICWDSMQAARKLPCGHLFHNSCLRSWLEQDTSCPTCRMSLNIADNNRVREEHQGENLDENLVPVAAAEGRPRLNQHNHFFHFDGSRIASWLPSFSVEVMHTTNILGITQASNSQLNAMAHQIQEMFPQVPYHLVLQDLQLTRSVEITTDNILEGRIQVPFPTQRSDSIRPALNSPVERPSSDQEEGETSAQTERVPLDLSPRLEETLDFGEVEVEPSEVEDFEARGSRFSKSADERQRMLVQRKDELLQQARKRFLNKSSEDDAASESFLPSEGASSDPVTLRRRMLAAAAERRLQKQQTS
inactive: [1] -0.048 | filanesib -0.066 | zotarolimus -0.017 | idasanutlin 0.037 | alisertib -0.012 | [2] -0.136 | gefitinib 0.071 | [3] 0.016 | lapatinib 0.003 | pictilisib -0.093 | [4] -0.008 | crizotinib -0.04 | [5] 0.018 | [6] -0.034 | duvelisib 0.028 | gandotinib 0.012 | tozasertib -0.029 | [7] 0.071 | doramapimod 0.057
active: ispinesib -0.331

ACBD6 (UniProt Q9BR61)
Chain of UniProt Q9BR61 (Q9BR61 whole entry, looked up): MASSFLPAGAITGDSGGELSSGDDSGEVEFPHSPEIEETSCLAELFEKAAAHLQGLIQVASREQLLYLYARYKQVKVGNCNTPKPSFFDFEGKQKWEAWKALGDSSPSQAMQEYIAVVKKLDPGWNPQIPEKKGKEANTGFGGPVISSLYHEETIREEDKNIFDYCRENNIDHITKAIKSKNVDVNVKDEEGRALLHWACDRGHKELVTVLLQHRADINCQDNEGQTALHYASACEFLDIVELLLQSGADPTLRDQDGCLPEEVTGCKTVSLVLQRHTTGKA
inactive: [1] 0.099 | filanesib 0.034 | zotarolimus 0.016 | idasanutlin 0.09 | alisertib -0.088 | [2] 0.133 | gefitinib -0.018 | [3] -0.271 | lapatinib -0.14 | pictilisib 0.012 | crizotinib -0.36 | [5] -0.041 | [6] 0.075 | duvelisib -0.026 | gandotinib 0.076 | tozasertib 0.032 | [7] 0.082 | doramapimod -0.048 | ispinesib -0.14
active: [4] 0.386
